High-throughput results (PubChem)
The list is not random: actives were taken first. Their share in the collection is about 4.6%.
TIM10 inh: growth inhibitors of isogenic TIM10 control yeast, primary screen, counter-screen for tim10-1 yeast inhibitor project, luminescence, uHTS | S. cerevisiae TIM10 strain growth, BacTiter-Glo luminescence, 24 h | inhibition, % at 10 µM | 1.4% of 330,000 active | AID 463195, 2010;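 active = inhibition of 40% or more at the single tested concentration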;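 note: wild-type TIM10 isogenic control strain grown at permissive 25 °C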
tim10-1 inh: growth inhibitors of tim10-1 mutant yeast, primary screen, luminescence, uHTS; S. cerevisiae tim10-1 ts strain growth, BacTiter-Glo, 24 h; inhibition, % at 20 µM; 2.2% of 330,000 active;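 active = inhibition of at least 40%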;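 note: mutant grown at 25 °C; 0% = DMSO wells with yeast and 100% = wells holding no yeast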
NALP3 yeast inh: NALP3 inflammasome inhibitors in reconstituted yeast, primary screen, luminescence, uHTS. Yeast reconstituted NLRP3/ASC/caspase-1, beta-gal luminescence, 24 h. inhibition, % at 10 µM. 0.39% of 330,000 active;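 active = inhibition of 50% or more; inactive = inhibition below 50%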;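 note: plate controls were induced DMSO wells for no effect and uninduced yeast grown without galactose for full effect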
tim23-1 inh: growth inhibitors of tim23-1 mutant yeast, primary screen, luminescence, uHTS; S. cerevisiae tim23-1 growth, BacTiter-Glo luminescence, 24 h; inhibition, % at 20 µM; 1.3% of 330,000 active;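 active = growth inhibition of the mutant yeast at or above 50%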;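 note: temperature-sensitive mutant grown at 25 °C; plate controls were DMSO-treated mutant yeast for no effect and medium wells lacking yeast for full effect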
SKKanGAS inh: S. pyogenes SKKanGAS growth inhibitors in kanamycin, primary screen, streptokinase expression inhibitor project, SKKanGAS strain, BacTiter-Glo luminescence; 6 h; 1.3% of 300,000 active; inhibition, % at 7.5 µM;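 active = mean replicate score, as percent of positive control median, at least 50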;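 note: strain carries kanamycin resistance gene driven by streptokinase promoter and grows in 40 µg/ml kanamycin; loss of luminescence reflects streptokinase promoter inhibition or plain growth inhibition; 0% = median of DMSO wells and 100% = positive control at its reference dose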
tim10-1 conf: growth inhibitors of tim10-1 mutant yeast, confirmation, single concentration, luminescence, S. cerevisiae. 56% of 7,400 active. shares compounds with tim10-1 inh. inhibition, % at 20 µM. S. cerevisiae tim10-1 ts strain growth, BacTiter-Glo, 24 h. AID 463213, 2010;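 active = inhibition of yeast growth at or above a set limit in either of two repeat tests at 20 µM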;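 note: tim10-1 mutant grown at permissive 25 °C to find synthetic lethal compounds; 0% = DMSO yeast wells and 100% = medium wells without yeast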
* = called active by the depositor; . = no result given.

SMILES	TIM10 inh	tim10-1 inh	NALP3 yeast inh	tim23-1 inh	SKKanGAS inh	tim10-1 conf
COc1ccc(-c2cn[nH]c2-c2ccc(OCc3ccc([N+](=O)[O-])cc3)cc2O)cc1OC	4.5	0.9	2.4	7.9	6.9	.
Cc1cc(N2CCC(C(=O)NC3CC3)CC2)nc(-c2ccccc2)n1	2.4	13.6	8.3	20.2	0.2	.
Cc1cccc2nc(COc3ccc(Cl)c4cccnc34)cn12	28.0	40.5*	35.2	44.0	2.9	35.7*
NC(=O)CC(NC(=O)c1cccc(Br)c1)c1ccc(NCC2CC2)c([N+](=O)[O-])c1 (configuration not stated)	-5.6	-6.2	15.0	12.8	-1.9	.
Brc1ccc(-c2nn3c(Cc4ccccc4)nnc3s2)o1	23.0	41.5*	23.1	20.3	-4.9	10.9
O=C(Nc1ccc(Cl)cn1)C1CC1	6.1	1.8	15.9	13.4	1.6	.
CC(=O)c1cccc(S(=O)(=O)N2CCN(CCOc3ccccc3)CC2)c1	7.6	11.8	14.5	27.5	.	.
COc1ccc(S(=O)(=O)N2CCOCC2)cc1NC(=O)c1sccc1C	8.6	17.6	7.9	16.7	.	.
COc1ccc(OCC(O)CNC(=O)/C=C/c2cccc([N+](=O)[O-])c2)cc1 (configuration not stated)	18.6	17.9	-11.3	6.7	-15.9	.
CN(CC(=O)O/N=C(\N)c1ccc(Br)cc1)S(=O)(=O)c1ccccc1	-3.8	49.6*	27.7	9.5	-13.8	43.0*
O=c1c2ccccc2oc2cc(NCCCN3CCOCC3)ccc12	-3.0	41.3*	16.8	5.6	-1.0	7.1
Cc1ccc(C2C3=C(CC(C)(C)CC3=O)N=C3c4ccccc4C(=O)C32)cc1 (configuration not stated)	16.8	19.9	8.8	27.9	19.6	.
COc1ccc2cc(C)c3nnc(SCc4cccnc4)n3c2c1	28.3	41.3*	19.6	29.5	-2.2	33.6*
COc1cccc(/C=C2\N=C(SC)SC2=O)c1OC	28.3	28.6	11.6	17.6	14.0	.
CCc1ccc(N(CC)C(=O)c2cn(C)c(=O)c3ccccc23)cc1	-13.3	13.9	7.4	-1.6	-0.8	.
C=CCOc1ccccc1/C=c1\sc2nc(-c3oc4ccccc4c3C)nn2c1=O	0.8	23.0	0.5	24.7	4.0	.
CC1(C)C2CCC(C2)C1C/C=N/NC(N)=S (configuration not stated)	17.0	45.6*	-27.4	30.4	-4.8	-5.9
Cn1c(N)c(C(=O)COC(=O)CCCOc2ccc(Cl)cc2Cl)c(=O)n(C)c1=O	19.5	41.7*	13.8	20.3	12.2	41.3*
CCOC(=O)C1CCCN(C2=NC(=O)/C(=C/c3ccc(OC)cc3)S2)C1 (configuration not stated)	20.5	47.1*	10.2	33.4	-5.2	30.9*
CC(C)CNC(=S)Nc1ccc(Oc2ccccc2)cc1	36.2	43.1*	29.0	44.9	0.7	24.4
Cc1ccc(S(=O)(=O)NCC(C)n2nc(C)cc2C)cc1 (configuration not stated)	3.8	-3.3	0.6	-2.8	9.2	.
O=c1c2c(nc3n1CCCCC3)sc1c(O)c(Br)ccc12	12.8	45.2*	20.5	45.4	29.2	27.9
CC(C)c1nc(SCC(=O)NC2CCCC2)c2c(=O)n(C)c(=O)n(C)c2n1	4.0	20.4	11.5	4.3	7.6	.
COc1ccc(N(C(=O)c2ccco2)S(=O)(=O)c2cccc([N+](=O)[O-])c2)cc1	-2.8	18.8	-7.0	3.5	-8.5	.
Cc1ccc2cc(CN(CC3CCCO3)C(=S)Nc3ccccc3)c(=O)[nH]c2c1 (configuration not stated)	15.1	44.2*	8.9	40.7	8.4	16.3
Clc1ccccc1/C=C/c1ccnc2ccccc12	12.8	43.5*	28.3	37.4	37.5	26.1
